Data: PubChem BioAssay AID492952 (Southern Research Specialized Biocontainment Screening …, 2010)
About 1,500 (65%) of roughly 2,300 compounds were called active. The set was probably picked from earlier hits. This is one part of the list. Measured potencies and affinities stand elsewhere. Values without a mark were called inactive. How the calls were made is not given here.

Assay: replicating M. tuberculosis growth inhibition, dose response, non-replicating M. tuberculosis project, H37Rv (AID 492952);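 further: Mycobacterium tuberculosis grown in culture; growth inhibition read after a week of incubation; 0% = bacteria alone untreated and 100% = bacteria with high antibiotic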
Details: series mostly up to 50 µM; inhibition: at the top concentration
In the case of `CCc1ccc(N=CC2=C(O)CC(c3ccco3)CC2=O)cc1` (stereo unspecified), the “inhibition” value is reported as 3%. For `CC(=O)N(c1nnc(-c2ccc(C)cc2)s1)C1CCCC1`, the “inhibition” value was 20.1%. In the case of `O=C(NCCC1=CCCCC1)c1ccc(F)cc1`, the “inhibition” value is reported as -3.67%. In the case of `O=C(NCCC1=CCCCC1)c1ccc(Br)o1`, the “inhibition” value is reported as -0.64%. For `COc1ccccc1-c1cc(SC)c(C#N)c(=O)o1`, the “inhibition” value was -0.91%. With `COc1ccccc1-c1nnc(-c2ccc(C)cc2)o1` the “inhibition” value was 7.38%. For `O=C(COC(=O)c1cccc(C(F)(F)F)c1)NCc1ccccc1`, the “inhibition” value was -2.81%. In the case of `FC(F)(F)c1ccc(NCCc2ccccc2)nc1`, the “inhibition” value is reported as -0.21%. In the case of `CCOC(=O)Cc1csc(NC(=O)COc2ccc3c(c2)CCC3)n1`, the “inhibition” value is reported as 0.53%. For `Nc1nnc(SCCCC(=O)c2ccc(Br)cc2)s1`, the “inhibition” value was 5.18%. With `O=C(CNC(=O)c1ccc(Br)cc1)c1ccc(Br)cc1` the “inhibition” value was 23.6%. For `Cc1ccc(C(=O)N/N=C\c2ccc[nH]2)cn1`, the “inhibition” value was -5.12%. For `Cc1cccc(C)c1NC(=O)c1sc(N)nc1-c1ccccc1`, the “inhibition” value was -4.98%. With `COc1cccc(/C=N/N2C(=O)CSC2=S)c1O` the “inhibition” value was -2.68%. With `O=C(N/N=C\c1ccco1)c1cncc(Br)c1` the “inhibition” value was 16.6%. In the case of `Cc1ccc(C(=O)c2cncc(Br)c2)cc1`, the “inhibition” value is reported as -7.1%. In the case of `Nn1c(SCCOc2ccc(Cl)cc2)nnc1-c1cccnc1`, the “inhibition” value is reported as -2.3%. With `CSCCC(=O)N1CCCC(N2CCN(c3cccc(C(F)(F)F)c3)CC2)C1` (stereo unspecified) the “inhibition” value was 4.08%. For `COC(=O)c1ccc(CO/N=C/c2ccc(OC)cc2)o1`, the “inhibition” value was 4.34%. In the case of `CCCNC(=O)c1ccc(COc2ccc(C)cc2)o1`, the “inhibition” value is reported as 1.85%. In the case of `Cc1cccc2c(CC(=O)O)noc12`, the “inhibition” value is reported as 1.24%. For `O=C(NNc1ccc([N+](=O)[O-])cc1)c1ccccc1Cl`, the “inhibition” value was 3.86%. With `CC1(C)CC(=O)c2cc(C(=O)NNc3ccccc3)c(=O)n(-c3ccccc3)c2C1` the “inhibition” value was 14.9%. In the case of `Clc1ccc2c(N3CCCC3)ccnc2c1`, the “inhibition” value is reported as -0.83%. For `Cc1ccc(O)c(C(=O)c2cc(C#N)c(=O)n(-c3nccs3)c2)c1`, the “inhibition” value was 4.6%. In the case of `Cn1c(=O)c2c(=O)cc(NNC(=O)CC#N)[nH]c2n(C)c1=O`, the “inhibition” value is reported as 3.96%. With `Cc1ccc(/C=C2\SC(=S)N(C3CCS(=O)(=O)C3)C2=O)o1` (stereo unspecified) the “inhibition” value was -0.18%. In the case of `Cc1ccsc1C(=O)OCC(=O)NCCC1=CCCCC1`, the “inhibition” value is reported as 2.87%. With `O=C(COC(=O)c1cccs1)NCCC1=CCCCC1` the “inhibition” value was 1.34%. For `O=C(Nc1nnc(-c2ccc(Cl)cc2)o1)c1cccc(N2C(=O)CCC2=O)c1`, the “inhibition” value was -1.86%. For `O=C(c1ccc(Cl)cc1)c1nnc(-c2ccncc2)o1`, the “inhibition” value was -4.56%. With `Cc1ccc(N=N/C(=C\O)C(=O)c2ccncc2)cc1` the “inhibition” value was 3.09%. For `FC(F)(F)c1ccc(-c2nnc(-c3cccnc3)o2)cc1`, the “inhibition” value was 5.31%. In the case of `CC1(c2nnc(-c3ccccc3)o2)CC(c2ccc(Cl)cc2)=NO1` (stereo unspecified), the “inhibition” value is reported as -7%. With `CC1=NN(C(=O)COc2ccccc2)C(O)(c2ccccc2)C1` (stereo unspecified) the “inhibition” value was 2.02%. In the case of `CCOc1ccc(CC(=O)N2N=C(C)CC2(O)C(F)(F)F)cc1` (stereo unspecified), the “inhibition” value is reported as -10.6%.
